# According to PubChem BioAssay (NCATS):
# Records with an inconclusive call do not appear. Entries that show only a call come without a potency. Activity calls are given as the source filed them. Calls come from the whole dose curve; as a rule, active = well fitted cell-killing curve with a large enough effect; inconclusive = small, poorly fitted or top-dose-only effect, or effect the other way; inactive = no such curve, though single readings can be large or run the other way.
# Experiment: Quantitative High-Throughput drug screen in 47 multiple myeloma cell lines against the NCATS MIPE library collection: KMS28BM_JCRB cell viability assay (AID 1919874); note: nearly all actives have a fitted effect of over 35% in size
# Details: CellTiter-Glo ATP, 48 h; series mostly up to 45.8 µM
# Method in brief: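 500 cells/well per myeloma line exposed to pinned MIPE 4.0 compounds for 48 h at 37 °C, 5% CO2. Viability read as ATP by CellTiter-Glo luminescence, normalised to DMSO-only (100%) and media-only (0%) wells.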
# Potency is the fitted concentration of half-maximal effect.
row,Compound,Potency
1,O=C(O)[C@H](CC(=O)N1C[C@@H]2CCCC[C@H]2C1)Cc1ccccc1,inactive
2,Nc1nc(=O)n([C@H]2C[C@H](O)[C@@H](CO)O2)cc1F,inactive
3,C=CC(=O)Nc1cc(NC(=O)c2ccc(C)c(NC(=O)c3ccno3)c2)cc(C(F)(F)F)c1,20900 nM (active)
4,Cc1[nH]c(C=C2C(=O)Nc3ccccc32)c(C)c1CCC(=O)O,14800 nM (active)
5,CNC(=O)Nc1ccc(-c2nc(N3CC4CCC(C3)O4)c3cnn(C4CCC5(CC4)OCCO5)c3n2)cc1,7.4 nM (active)
6,CC(N[C@H]1CCCC[C@H]1NC(=O)c1ccc(Cl)cc1)c1cccc2ccccc12 (stereo not given in full),18700 nM (active)
7,CC(=O)OCC(=O)[C@@]1(O)CC[C@H]2[C@@H]3CCC4=CC(=O)CC[C@]4(C)[C@@H]3C(=O)C[C@@]21C,inactive
8,CC(C)(O)Cn1c(NC(=O)c2ccc(-c3cn[nH]c3)s2)nc2cc(CN3CCOCC3)ccc21,743 nM (active)
9,CC(=O)O[C@H]1C[C@@H]2CC[C@H]3[C@H]4C[C@H]([N+]5(C)CCCCC5)[C@@H](OC(C)=O)[C@@]4(C)CC[C@@H]3[C@@]2(C)C[C@H]1N1CCCCC1,inactive
10,CN(N=O)C(=O)N[C@H]1C(O)OC(CO)[C@@H](O)[C@H]1O (stereo not given in full),inactive
11,C[C@H](NC(=O)Cc1cc(F)cc(F)c1)C(=O)N[C@H](C(=O)OC(C)(C)C)c1ccccc1,inactive
12,CCCCC(=O)O[C@]1(C(=O)CO)[C@@H](C)C[C@H]2[C@@H]3CCC4=CC(=O)C=C[C@]4(C)[C@@]3(F)[C@@H](O)C[C@@]21C,inactive
13,Nc1ccn(C2CO[C@H](CO)O2)c(=O)n1 (stereo not given in full),inactive
14,CCCCCCCN(CC)CCCC(O)c1ccc(NS(C)(=O)=O)cc1 (stereo not given),inactive
15,Nc1ccn(C[C@@H](CO)OCP(=O)(O)O)c(=O)n1,inactive
16,c1coc(CNc2ncnc3nc[nH]c23)c1,inactive
17,N#CC(=C(N)Sc1ccc(N)cc1)c1ccccc1C(F)(F)F,inactive
18,C[C@@H]1[C@H](C)CC[C@]2(C(=O)O)CC[C@]3(C)C(=CC[C@@H]4[C@@]5(C)C[C@@H](O)[C@H](O)[C@@](C)(CO)[C@H]5CC[C@]43C)[C@@H]12,inactive

row,Compound,Potency
1,COc1ccc(C=Cc2cc(OC)c(OC)c(OC)c2)cc1NC(=O)[C@H](N)CO,11.8 nM (active)
2,O=c1ccn([C@@H]2O[C@H](CO)[C@H](O)[C@@H]2F)c(=O)[nH]1,inactive
3,O=C(O)C=Cc1ccc(Cn2ccnc2)cc1,inactive
4,C#C[C@]1(O)CC[C@@H]2[C@@H]3CCC4=CC(=O)CC[C@@H]4[C@H]3CC[C@@]21CC,inactive
5,CC(=O)O[C@@]12CO[C@H]1C[C@H](O)[C@@]1(C)C(=O)[C@H](O)C3=C(C)[C@@H](OC(=O)C(O)[C@@H](NC(=O)OC(C)(C)C)c4ccccc4)C[C@@](O)([C@@H](OC(=O)c4ccccc4)[C@@H]21)C3(C)C (stereo not given in full),inactive
6,N[C@H]1CN(c2c(F)cc3c(=O)c(C(=O)O)cn(C4C[C@@H]4F)c3c2Cl)CC12CC2 (stereo not given in full),inactive
7,CC1(C)[C@H](O[C@H]2O[C@H](C(=O)O)[C@@H](O)[C@H](O)[C@H]2O[C@@H]2O[C@H](C(=O)O)[C@@H](O)[C@H](O)[C@H]2O)CC[C@@]2(C)[C@H]1CC[C@]1(C)[C@H]2C(=O)C=C2[C@H]3C[C@@](C)(C(=O)O)CC[C@]3(C)CC[C@]21C,inactive
8,O=C(NCc1ccccc1)[C@H](Cc1ccccc1)NC(=O)[C@@H]1O[C@@H]1C(=O)NCCc1ccc(O)cc1,inactive
9,O=C(C=CC#Cc1cccc(NS(=O)(=O)c2ccccc2)c1)NO,833 nM (active)
10,CC(C)N1[N]C(=C2C=c3cc(O)ccc3=N2)c2c(N)ncnc21,1320 nM (active)
11,CC(=O)SCC(Cc1ccccc1)C(=O)NCC(=O)OCc1ccccc1 (stereo not given),11800 nM (active)
12,Cc1onc(-c2ccccc2)c1C(=O)N[C@@H]1C(=O)N2[C@@H](C(=O)O)C(C)(C)S[C@@H]12,inactive
13,CCc1ccc(C(=O)Nc2cc(CN3CCN(C)CC3)cc(C(F)(F)F)c2)cc1C#Cc1cnc2ccnn2c1,4180 nM (active)
14,CC(=O)C1=C(O)C=C2Oc3c(C(C)=O)c(O)c(C)c(O)c3C2(C)C1=O (stereo not given),inactive
15,C[C@@H]1CC[C@@]2(OC1)OC1CC3C4CC=C5CC(O)CCC5(C)C4CCC3(C)C1[C@@H]2C (stereo not given in full),inactive
16,CC(C)C[C@H](NC(=O)[C@@H](NC(=O)c1cccc(-c2ccccc2)n1)[C@@H](C)O)B(O)O,14.8 nM (active)
17,COc1cccc2c1C(=O)c1c(O)c3c(c(O)c1C2=O)C[C@@](O)(C(C)=O)C[C@H]3O[C@H]1C[C@H](N)[C@H](O)[C@H](C)O1,29.6 nM (active)
